Pf Dd2 inh: blocks in vitro growth of P. falciparum Dd2; P. falciparum Dd2 growth, SYBR Green, 72 h; Potency, µM (top dose mostly 28.9 µM), without a hit: at the top dose activity, negative = inhibition, actives largely listed as inhibitors; 120,000 tested, 4.3% active; AID 1347417; active = well fitted inhibition curve with a large enough effect;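 also: plate controls were DMSO vehicle for no effect and reference drug for full effect; nearly all actives have a fitted effect of over 65% in size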
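Infected erythrocytes (Dd2, 0.3% parasitemia, 2.5% hematocrit final) are added to compound in RPMI-1640/Albumax II medium, grown 72 h at 37C in low oxygen, then lysed with saponin/Triton-X containing SYBR Green and read by fluorescence.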
An asterisk follows results filed as active; i = inactive; [ ] = dose if it differs, or a comment. This excerpt belongs to a sample that is enriched for hits. Potency is read from the fitted curve at half-maximal effect.

SMILES	Pf Dd2 inh
O=C1NC(=NC2CCCC2)C2(CCCN(CC3CCCCC3)C2)N1c1cc(F)cc(F)c1 (stereo not given)	4.47µM*
c1cncc(-c2cc(-c3ccc4cn[nH]c4c3)cn3cncc23)c1	-9.8%[44.1 µM]
CC(C)Nc1ccc2nnc(-c3ccccn3)n2n1	-2.7%[44.1 µM]
COC(=O)c1cc(CN2CCCC3(CCNC3)C2)ccc1O (stereo not given)	-16.8%
Cn1cc(S(=O)(=O)c2cccc(Cl)c2)c(=O)c2cc(F)c(N3CCN(c4ccccc4)CC3)cc21	-0.5%
O=C1NCc2ccccc2CC12CCCN2Cc1cc(O)cc(O)c1 (stereo not given)	4.4%
Cc1cccc(NC(=O)CSc2ccc(-c3sc(-c4ccccc4)nc3C)nn2)c1C	i
COc1ccc(C)cc1NC(=O)N1CCC(CN2CCC(C)CC2)CC1	1.9%
Cc1cnc(CC2CCCN(C(=O)COc3ccccc3)C2)n1Cc1ccc(F)cc1 (stereo not given)	-23.1%
Cc1ccc(NC(=O)Cn2cc(C(=O)C3CC3)c3ccccc32)cc1C	313.8%[5.79 µM]
Cc1noc(C)c1CC(=O)N1CCCCCCNC(=O)CC1	16.2%
Cc1ccc(C2Cn3nnc(-c4nc(-c5cccnc5)no4)c3CO2)c(C)c1 (stereo not given)	-15.1%
O=C(NCCCc1ccccc1)C1CCN(C(=O)c2ncn3c2COC(c2ccccc2)C3)CC1 (stereo not given)	-3.8%
CN(CC1CCOC1)C(=O)NCc1ccco1 (stereo not given)	45.6%[5.79 µM]
CCOc1ccccc1NC(=O)CSC1=Nc2ccccc2C2=NC(CC(=O)NC3CCCCC3)C(=O)N12 (stereo not given)	11.2µM*
CCN(CCCNC(=O)c1cc2c(=O)n(C)c3ccccc3c2s1)Cc1ccccc1	5.01µM*
Cc1ccc(CSc2nnc(-n3c(=O)c(C#N)cc4c(=O)n5cc(C)ccc5nc43)s2)cc1	32.0%
COc1ccc(C(=O)N2CCCC(CN3CCOCC3)CC2)cc1OC (stereo not given)	-2.2%
COc1cccc(CN2CCNc3cnc(Nc4ccccc4)cc3C2)c1	i
COc1cccc(COC2CN(CC(C)C)C(=O)CN(C(=O)c3snnc3C)C2)c1 (stereo not given)	-11.2%
CCn1c(CN2CCCCC2)nc2cc(NC(=O)c3cccc([N+](=O)[O-])c3)ccc21	3.55µM*
CCOc1cccc(-c2noc(-c3nc(CC)no3)n2)c1	i
CC1=C(C(=O)OC(C)C)C(c2ccc([N+](=O)[O-])cc2)N2C(CC(=O)N3CCCC3)=CSC2=N1 (stereo not given)	2.82µM*
O=C1CCCN1CCCN1C(=O)[C@@H]2C[C@@H](O)CN2C2(CN(Cc3ccc(Cl)cc3)C2)C1=O	15.3%
COc1cc(C2C(C(=O)Nc3ccccc3)=C(C)Nc3nc(SCc4ccccc4F)nn32)cc(OC)c1OC (stereo not given)	3.2%
SMILES	Pf Dd2 inh
COc1ccc(-c2nc(C3CC3)nc3c2CCN(Cc2cncs2)CC3)cc1	10µM*
COc1ccc(-n2nc3c(N4CCCC(C(=O)NCCc5ccccc5C)C4)nnc(C)c3c2C)cc1 (stereo not given)	8.91µM*
CCOc1cccc(CNC(=O)[C@@]23CCCC[C@H]2N(C)C(=O)CC3)c1	6.7%
COc1ccc(C(=O)N2C[C@@H](Oc3ccccc3)C[C@H]2C(=O)N2CCOCC2)cc1F	5.1%
CN1c2cc(C(=O)NC3CCCC3)ccc2C(=O)N2CCCCC21 (stereo not given)	i
COc1cccc(CC(=O)N2CC(c3nnc(-c4ccncc4)o3)C3(CCOCC3)C2)c1 (stereo not given)	i
Cc1ccc(NC(=O)N[C@H](Cc2ccccc2)C(=O)N2CCOCCNC(=O)CC2)cc1C	i
O=C(Cc1c[nH]c2ccccc12)NCC(=O)N1CCCCCNC(=O)CC1c1ccccc1 (stereo not given)	-16.8%
COc1ccc(C(=O)NC2CCN(c3cn[nH]c(=O)c3)CC2)cc1F	-21.5%
CCOC(=O)c1ccc2nc(C)cc(Nc3cccc(C(=O)O)c3)c2c1	0.7%
Cn1nccc1C(=O)N1CC(c2ncc3c(-c4ccc(F)cc4)nccn23)C1	-7.1%[44.1 µM]
COCC(=O)N1CCCC(c2nc(C3CCOCC3)no2)C1 (stereo not given)	-3.1%
CCCNS(=O)(=O)c1cc(-c2nn3c(C)nnc3c3ccccc23)ccc1C	-12.9%
CCCNC(=O)[C@@H]1Cc2cn(Cc3c(C)noc3C)c3cccc(c23)[C@H](CC(C)C)N1	11.2µM*
CC(=O)N1CC[C@H](c2nnc(Cc3c[nH]c4ccccc34)o2)C1	-9.0%[44.1 µM]
CC(=O)NCC(=O)N1CCCC2(CN[S+](=O)([O-])c3cccnc3O2)C1 (stereo not given)	10.3%
Cc1noc(C2CCCCCN2C(=O)c2ccoc2)n1 (stereo not given)	27.4%
CCOC(=O)N1CCc2c(sc(NCc3cccs3)c2C(=O)Nc2ccc(OC)cc2OC)C1	-6.3%
CCCNC(=O)O[C@@H]1CC[C@]2(C)[C@H](CC[C@@H](O)[C@H]2CC(=O)N2CCCC2)[C@]1(C)CO	0.2%[44.1 µM]
CCC(O)C1CCN(Cc2cnc(S(=O)(=O)CC)n2CCc2ccccc2)CC1 (stereo not given)	i
O=C(c1c(F)cccc1F)N1CCC(OC2CCN(Cc3ccccc3)CC2)CC1	11.2µM*
COc1ccc(C(=O)N[C@@H]2CCC[C@@H]2C(=O)NCc2c(C)n[nH]c2C)cc1	1.6%
COc1cccc(C(=O)N2C(C(=O)N3CCOCC3)COC23CCN(C(=O)CC(C)(C)C)CC3)c1 (stereo not given)	-4.9%
Cc1noc(C)c1S(=O)(=O)N1CCOC[C@H](Oc2ccc(C(F)(F)F)cc2)C1	-1.4%[44.1 µM]
c1csc(-c2nc3ccccn3c2Nc2ccc3c(c2)OCCO3)c1	17.2%
SMILES	Pf Dd2 inh
COc1ccc(OC)c(CNC(=O)c2c(C)sc3ccn(C)c(=O)c23)c1	i
Cc1cc(=O)n(CC(=O)Nc2ccc(Cl)cc2)c(N2CCC(C)CC2)n1	11.2µM*
CN(C)c1ccc(C(=O)N[C@H]2CC(C)(C)[C@@H]3C[C@@](C)(O)CC[C@]23CCC(=O)NC2CC2)cc1	i
Cc1ccc(CN2CC[C@@H]3[C@H]2C(=O)NC[C@H](CCC(=O)NCc2ccc(F)cc2)N3C)cc1	i
CC(C)(C)n1nnnc1C1CC2(CCOCC2)C(=O)N1CCc1nc2ccccc2[nH]1 (stereo not given)	i
CCCCCC(=O)Nc1nc2c(s1)C[C@@H]1[C@](C)(CO)[C@H](O)CC[C@@]1(C)[C@@H]2CC(=O)NC1CCCCC1	i
Cc1ccc(-c2cc3c(=O)n(CCNC(=O)c4ccc(F)cc4)ccn3n2)c(C)c1	2.82µM*
CC(C)OCCCNC(=O)c1ccc2c(c1)N(Cc1c(F)cccc1Cl)C(=O)c1ccccc1S2	-13.2%
COCC(=O)N[C@H]1CCN2C(=O)N(c3ccc(OC(F)(F)F)cc3)C(=O)[C@@H]2C1	i
Cc1nc2cccnc2n1CC1CCCN(S(=O)(=O)c2ccc(CC(C)C)cc2)C1 (stereo not given)	6.31µM*
Cc1cc(NC(=O)Cn2c(-c3cccc(Cl)c3)nc(C)c(CCO)c2=O)no1	-19.4%
COc1ccc(CNCC2(COc3cccnc3)C[C@@H](O)[C@@H](O)C2)cc1 (stereo not given in full)	-16.7%[44.1 µM]
Fc1ccc(-c2ccc3ncc(Nc4ccc(Cl)cn4)n3n2)cc1	i
CC(C)(Oc1ccc(Cl)cc1)C(=O)Nc1cccc(-c2cn3cccnc3n2)c1	11.2µM*
CN1CC2(CCCN(Cc3cc4ccccc4n(C)c3=O)C2)OC1=O (stereo not given)	-22.2%
COC(=O)CN1C(=O)[C@@H]2C[C@@H](O)CN2C2(CN(C3CCN(C(C)=O)CC3)C2)C1=O	-14.3%[44.1 µM]

Compound activity (PubChem BioAssay)
